# Compound activity: PubChem, several laboratories
# An excerpt weighted towards active compounds, which were near 4.9% of everything screened.
# Mdm2 MdmX PPI: inhibitors of human Mdm2/MdmX interaction | SaOS-2 split-luciferase Mdm2/MdmX complementation, luminescence | actives 3% (n = 330,000) | O15151+Q00987 | AID 485346 | inhibition, % at 8 µM;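 active = inhibition of at least 50% at 8 µM in the primary screen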
# Beta apoptosis: blocks beta cell apoptosis | INS-1E cytokine-induced death, ATP luminescence, 48 h; percent of positive-control rescue, neutral wells zero | protection from apoptosis, % (no concentration beside the values) | actives 0.8% (n = 300,000);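 active = Every replicate reaches about 75%, or at least half do and their mean reaches it too, limit read from the data; inconclusive = At least half of replicates reach the limit but their mean does not; inactive = Under half of replicates reach the limit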;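 note: 0% = cytokine-treated negative control wells and 100% = positive control rescue; higher means more ATP so stronger rescue from cytokine killing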
# PP5 inh: inhibitors of human protein phosphatase 5 (PP5); P53041; purified PP5c, OMFP substrate fluorescence; inhibition, % at 6.7 µM; actives 0.18% (n = 320,000);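 active = inhibition above the campaign's mean inhibition across all tested compounds plus 3 SD, cut at about 9.5% in these data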;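 note: 0% = DMSO only and 100% = 100 µM cantharidin control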
# PP1 inh: counter-screen for PP5 inhibitors: inhibitors of human PP1-alpha. P62136. actives 0.9% (n = 320,000). inhibition, % at 6.7 µM. purified PP1alpha, OMFP fluorescence;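 active = inhibition above the mean inhibition of all tested compounds plus 3 SD, computed separately for each screening campaign, cut at about 15% in these data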
# Calb FLC: C. albicans growth modulation with fluconazole; C. albicans CaCi-2 (fluconazole-resistant clinical isolate) + fluconazole, Alamar Blue growth, 48 h; AID 1979; actives 0.57% (n = 300,000); growth inhibition, % (concentration not given with the values);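 active = growth inhibition above about 58% in most replicates, limit read from the data, passing the limit was not always enough; inconclusive = exactly half the replicates above a set limit; inactive = most replicates below a set limit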;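 note: all wells also contain fluconazole at 8 µg/ml as a sub-toxic cotreatment; 0% = median of DMSO wells and 100% = median of geldanamycin control wells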
# CSC inhib: cancer stem cell inhibition; cancer stem cell-like cells viability, luminescence; inhibition, % at 7.5 µM; actives 1.1% (n = 300,000); in the data active = inhibition above about 75%; inconclusive = no clear call, values can overlap the other calls; tested in HMLE shEcad cells
# Mdm2 MdmX conf: human Mdm2/MdmX binding inhibition, confirmed | shares compounds with Mdm2 MdmX PPI | AID 489028 | actives 55% (n = 10,000) | luminescent assay | inhibition, % at 8 µM; in the data active = inhibition above about 40%
# FLuc counter: inhibits full-length luciferase, flagging false Mdm2/MdmX hits; shares compounds with Mdm2 MdmX PPI; SaOS-2 full-length luciferase counterscreen, luminescence; inhibition, % at 8 µM; actives 77% (n = 6,200);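 active = mean inhibition at 8 µM reaching about 37%, which flags the compound as non-specific, limit read from the data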;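 note: p53-null SaOS-2 cells with luciferase driven by a doxycycline-inducible promoter; compound on cells about two nights before reading with doxycycline added after day one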
# * = called active by the depositor; ? = inconclusive; . = not tested or not shown.
SMILES,Mdm2 MdmX PPI,Beta apoptosis,PP5 inh,PP1 inh,Calb FLC,CSC inhib,Mdm2 MdmX conf,FLuc counter
CC(C)COC(=O)N1CC(O)CC1C(=O)Nc1ccc2c(c1)OCO2 (stereo not drawn),11.2,-4.8,0.5,-8.1,.,-17.8,.,.
c1cncc(CNc2ncnc3ccc(-c4ccoc4)cc23)c1,70.4*,-11.1,-0.8,-0.4,.,-2.0,69.4*,51.3*
CC(C)N1CCC(N2CCN(Cc3cc4c(cc3Cl)OCO4)CC2CCO)CC1 (stereo not drawn),-4.2,1.9,1.4,-1.6,-22.7,15.2,.,.
O=C(NCc1ccco1)C(c1ccccc1)N(CC1CCCO1)C(=O)Cn1nnc2ccccc21 (stereo not drawn),5.3,-3.6,-1.8,-0.8,30.5,-8.3,.,.
NNc1nc2sc3c(c2c(=O)n1C1CCCCC1)CCN(Cc1ccccc1)C3,55.5*,-6.7,3.3,6.0,-4.3,47.5,7.8,.
NS(=O)(=O)c1ccc(N/N=C/c2cn(-c3ccccc3)nc2-c2ccccc2)c([N+](=O)[O-])c1,84.0*,91.1*,-2.7,13.1,-7.3,139.9*,14.1,.
CC(C)n1cc(CN2CCC(C(=O)Nc3cccc(-c4cccc(Cl)c4)c3)CC2)cn1,99.4*,6.7,2.8,4.5,21.4,30.6,47.3*,66.3*
Cc1cc(C)nc(N/N=C/c2cc(Br)ccc2O)n1,75.3*,88.0*,0.7,1.6,-2.8,40.5,75.6*,26.2
COc1ccc(N2CCCC2)c(NC(=O)c2ccc(Br)o2)c1,3.8,-3.1,-2.5,1.6,-8.8,4.9,.,.
COc1ccccc1N1CCN(C(=O)c2ccc3[nH]c4c(c3c2)CC(C)CC4)CC1 (stereo not drawn),27.7,-3.7,7.1,0.1,21.8,49.7,.,.
COc1c(/C=N/Nc2ccc([N+](=O)[O-])cc2[N+](=O)[O-])c(C)nn1-c1ccccc1,54.1*,2.8,-2.7,-4.5,-3.1,17.3,13.6,.
CN(C)c1ccc(/C=N/OC(=O)Nc2ccccc2Cl)cc1,39.4,-6.6,-0.8,-5.3,-20.9,1.8,.,.
Clc1ccc(CN2CCc3c([nH]c4ccccc34)C2)cc1Cl,96.4*,10.3,3.8,3.4,14.9,124.2*,39.4,47.6*
Cc1ccc(C(C)C)c(OCC(=O)Nc2sc3c(c2C#N)CC(C)(C)NC3(C)C)c1,59.0*,29.3,5.3,-1.0,-15.5,65.2,30.7,81.2*
CC(C)(C)C(=O)Nc1ccc(N=Nc2ccccc2)cc1,71.1*,-17.0,3.7,1.0,-4.8,34.2,73.2*,136.4*
O=C(Nc1ccc(SC(F)F)cc1)c1ccc(F)cc1,-126.9,1.9,-1.6,0.5,-30.4,12.2,.,.
COc1ccccc1N1CCN(C(=O)c2sc3ncnc(N4CCN(c5ccccn5)CC4)c3c2C)CC1,56.0*,-1.9,1.6,6.3,-15.4,.,48.0*,87.6*
O=C(CSc1ccc2ccccc2n1)N/N=C/c1ccc(O)cc1,-18.1,-1.5,1.8,-1.7,39.4,57.3,.,.
O=C(/C=C/c1ccc(Br)cc1)c1ccc(NC2=NCCCS2)cc1,100.7*,36.2,3.6,10.0,11.2,.,39.5,77.1*
COc1ccc2c(c1OC)C(=O)N1c3ccccc3C(=O)N(c3ccc(F)cc3)C21 (stereo not drawn),56.6*,4.0,-1.2,-0.5,2.1,11.1,44.2*,88.5*
O=C(c1cc(S(=O)(=O)N2CCOCC2)ccc1Cl)N1CCc2ccccc2C1,6.2,-2.4,1.5,0.6,-7.5,3.9,.,.
Cc1cccc(-n2ncc3c2CCCC3NC(=O)CCc2cccnc2)c1C (stereo not drawn),4.8,0.7,2.2,-1.0,-1.4,-10.4,.,.
O=C(NCc1ccccc1)C1CCCN(S(=O)(=O)c2cccc3nsnc23)C1 (stereo not drawn),16.4,-17.3,-0.7,-0.4,1.0,-10.2,.,.
Cc1cccc(NC(=O)c2nc[nH]c2C(=O)NCCCCNC(=O)c2[nH]cnc2C(=O)Nc2cccc(C)c2)c1,74.9*,15.2,.,.,.,40.3,3.7,.
COc1ccc(C)cc1NC(=O)C(c1ccccc1)N1CCNC(=O)C1 (stereo not drawn),-1.0,-3.8,-0.1,1.5,15.9,-1.7,.,.
SMILES,Mdm2 MdmX PPI,Beta apoptosis,PP5 inh,PP1 inh,Calb FLC,CSC inhib,Mdm2 MdmX conf,FLuc counter
CC(=O)OCCN(C)c1cc(SC(C)C)c2nonc2c1[N+](=O)[O-],15.0,-2.9,1.4,-5.8,-1.9,-15.6,.,.
CCc1ccc(N(CC)C(=O)c2ccc3c(Cl)c4c(nc3c2)CCC4)cc1,56.2*,8.8,5.0,1.4,1.5,.,31.6,.
COC(=O)c1ccc(/C=C/c2c(-c3ccsc3)oc3ccc(N4CCOCC4)cc23)cc1,56.8*,0.2,1.8,-4.1,1.0,108.9*,9.9,.
CCC(CC)C(=O)Nc1cc(Cl)ccc1C,18.2,.,2.0,-2.4,-3.1,-6.2,.,.
CN(C)CCCNC(=O)CC1C[C@H](C(=O)N2CCCCC2)[C@@]2(CCc3ccccc3)c3[nH]c4ccccc4c3CCN2C1=O (stereo partly drawn),83.3*,8.1,.,.,.,4.8,23.9,.
O=C(Oc1cccc2cccnc12)c1cccc([N+](=O)[O-])c1,-1.7,1.0,-0.1,-1.1,-3.5,-13.9,.,.
CC1CCCC(NC(=O)c2cccs2)C1C (stereo not drawn),13.5,4.0,3.4,-4.4,.,-3.3,.,.
CC(C)COc1ccc(C(=O)Nc2sc3c(c2C(=O)O)CC(C)(C)OC3)cc1,50.8*,-6.3,0.6,-0.7,8.8,.,47.2*,81.9*
COc1ccc(NS(=O)(=O)c2cccc(C(=O)NNC(=O)c3ccccc3O)c2)cc1,52.8*,-0.8,1.1,-0.8,-2.8,35.7,55.5*,58.5*
COc1cc(NC(=O)c2cccc(C)c2)ccc1NC(=O)c1cc2ccccc2o1,66.9*,14.1,3.5,5.3,-2.4,15.9,36.0,80.6*
O=C(O)CCCCCN1C(=O)/C(=C\c2cn(-c3ccccc3)nc2-c2cccs2)SC1=S,51.2*,0.7,1.6,1.0,42.2,103.2*,29.0,.
Cn1c(O)c(N=NC(=O)Cn2c(C(F)(F)F)nc3ccccc32)c2ccccc21,-21.7,-7.5,0.9,0.0,9.3,-43.8,.,.
CCc1ccc(O)c(N=Cc2cccc(C)c2O)c1,20.6,-2.8,2.5,-0.7,2.9,9.9,.,.
CCn1c(=S)sc2c(=O)n(CC(=O)NCCCc3ccccc3)c(C)nc21,17.0,-6.6,1.7,-2.0,-4.8,-7.1,.,.
COc1cc(C)c(NC(=O)c2cc(C3CC3)nc3c2cnn3C(C)C)cc1OC,18.2,-4.3,-1.0,-0.5,.,19.0,.,.
CC(Sc1nc(N)cc(=O)[nH]1)C(=O)NNC(=O)c1cccc(Cl)c1 (stereo not drawn),-8.4,-4.2,1.9,1.0,.,3.9,.,.
NC(=O)Nc1ccc(C(=O)OCC(=O)N2CCc3ccccc3C2)cc1,23.6,-9.4,3.3,0.8,.,.,.,.
O=C(C[n+]1ccccc1)c1ccc(-c2ccccc2)cc1,-0.2,-0.2,-0.2,2.5,20.9,30.5,.,.
